Where “and” joins values, the source holds several entries; their conditions need not be identical. Identical values can stand only once. Inconclusive results are not listed. Calls of active or inactive are those of the source. How the source made its calls, unless noted: active means hit-call score of the fitted dose curve at least 0.9, where 1 is the maximum; inconclusive means response in the unintended direction; inactive means score below 0.9.
Tests used:
[1] = TOX21_p53_BLA_p2_viability: Viability Assessment in the Tox21 HCT-116 p53 Agonism Beta-lactamase Assay, Phase 2 (AID 2283591);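 further: compound exposure lasted 16 h at 37 °C; actives lower the ATP signal meaning cytotoxicity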
Method in brief: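 HCT-116 p53-bla cells (4000/well) rested 5 h at 37C, then received compounds in DMSO (217-fold dilution) for 16 h at 37C, 5% CO2. After the CCF4 read, CellTiter-Glo was added; ATP luminescence was read after 30 min at room temperature.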

[2] = target: Cellular tumor antigen p53 (Homo sapiens) (UniProt P04637); test: TOX21_p53_BLA_p2_ratio: Tox21 HCT-116 p53 Agonism Beta-lactamase Assay, Ratio, Phase 2 (AID 2283592)
Method in brief: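 Gain-of-signal p53 agonism was scored from the beta-lactamase FRET ratio (460/530 nm, 405 nm excitation) in HCT116 cells treated 16 h at 37C, 5% CO2, with DMSO serving as negative control and baseline.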

[3] = TOX21_p53_BLA_p3_viability: Viability Assessment in the Tox21 HCT-116 p53 Agonism Beta-lactamase Assay, Phase 3 (AID 2283593);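 further: cells exposed to compound for 16 h before reading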
Method in brief: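 HCT-116 cells (4000/well) rested 5 h at 37C, then got DMSO compounds by pin tool (217-fold dilution) for 16 h at 37C, 5% CO2. After the bla read, CellTiter-Glo was added and luminescence read at 30 min, room temperature.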

[4] = target: Cellular tumor antigen p53 (Homo sapiens) (UniProt P04637); test: TOX21_p53_BLA_p3_ratio: Tox21 HCT-116 p53 Agonism Beta-lactamase Assay, Ratio, Phase 3 (AID 2283596)
Method in brief: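 HCT116 p53-bla cells (4000/well) given compound in DMSO (217-fold dilution) after 5 h, incubated 16 h at 37C. CCF4-AM substrate 2 h at room temperature; 460/530 nm emission ratio, gain fitted against DMSO.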

[5] = TOX21_p53_BLA_p4_viability: Viability Assessment in the Tox21 HCT-116 p53 Agonism Beta-lactamase Assay, Phase 4 (AID 2283597);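 further: hits lower the luminescence signal meaning cytotoxicity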
Method in brief: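 Following a 16 h exposure at 37C, the treated HCT116 wells were first read for the FRET ratio. They were then lysed with CellTiter-Glo, and ATP luminescence was recorded after 30 min at room temperature.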

[6] = target: Cellular tumor antigen p53 (Homo sapiens) (UniProt P04637); test: TOX21_p53_BLA_p5_ratio: Tox21 HCT-116 p53 Agonism Beta-lactamase Assay, Ratio, Phase 5 (AID 2283599)
Method in brief: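 HCT-116 cells carrying a p53-inducible beta-lactamase reporter were seeded at 4000 cells/well and dosed after 5 h with compound in DMSO (217-fold dilution). After 16 h at 37C, CCF4-AM substrate was added for 2 h, and the 460/530 nm emission ratio was scored as gain-of-signal versus DMSO.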

[7] = target: Cellular tumor antigen p53 (Homo sapiens) (UniProt P04637); test: TOX21_p53_BLA_p4_ratio: Tox21 HCT-116 p53 Agonism Beta-lactamase Assay, Ratio, Phase 4 (AID 2283601)
Method in brief: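 HCT116 cells carrying an inducible beta-lactamase reporter were plated at 4000 cells/well, rested 5 h, then exposed to compounds in DMSO (217-fold dilution) for 16 h at 37C. CCF4-AM substrate was loaded 2 h at room temperature; 460/530 nm emission ratio scored gain-of-signal versus DMSO.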

[8] = TOX21_p53_BLA_p5_viability: Viability Assessment in the Tox21 HCT-116 p53 Agonism Beta-lactamase Assay, Phase 5 (AID 2283600)
Method in brief: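 After the 460/530 nm beta-lactamase measurement, the wells received an ATP-detection luciferase reagent; signal was read 30 min later at RT. Compound treatment lasted 16 h on cells pre-incubated 5 h post-seeding.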

[9] = CCTE_Shafer_MEA_dev_firing_rate_mean: CCTE's Neural Network Formation Assay for Mean Firing Rate, Shafer Lab (AID 2284031; active means hit-call score of the fitted dose curve at least 0.9, where 1 is the maximum; inactive means score below 0.9)
Method in brief: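 Developing rat cortical networks on MEA plates undergo 12-day compound exposure. Firing frequency, averaged across active electrodes, is integrated as area under the curve over four recording days, referenced to DMSO.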

[10] = CCTE_Shafer_MEA_dev_per_burst_spike_percent: CCTE's Neural Network Formation Assay for Percent of Spikes in a Burst, Shafer Lab (AID 2284032; active means hit-call score of the fitted dose curve at least 0.9, where 1 is the maximum; inactive means score below 0.9)
Method in brief: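 Rat primary cortical neurons on 16-electrode MEA wells, dosed from plating day 0 for 12 days with renewal on DIV 5 and 9; spikes-in-bursts percentage averaged over bursting electrodes, collapsed as AUC across days 5, 7, 9, 12; loss direction versus DMSO.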

[11] = CCTE_Shafer_MEA_dev_burst_rate: CCTE's Neural Network Formation Assay for Burst Rate, Shafer Lab (AID 2284042; active means hit-call score of the fitted dose curve at least 0.9, where 1 is the maximum; inactive means score below 0.9)
Method in brief: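 Cells plated, treated day 0; recorded DIV 5, 7, 9, 12; fed and re-treated DIV 5, 9. Endpoint: bursts per recording time, active-electrode well mean, trapezoidal AUC, fitted in decreasing direction against DMSO baseline.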

[12] = CCTE_Shafer_MEA_dev_per_burst_interspike_interval: CCTE's Neural Network Formation Assay for Burst Interspike Interval, Shafer Lab (AID 2284044; active means hit-call score of the fitted dose curve at least 0.9, where 1 is the maximum; inactive means score below 0.9;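 further: mean spike spacing inside bursts as AUC over recordings on days 5 7 9 12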)
Method in brief: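 Mean interspike interval within single-electrode bursts, averaged over bursting electrodes, from rat cortical cultures on MEA plates recorded on days 5, 7, 9 and 12. Continuous compound exposure from plating; trapezoidal AUC fitted downward relative to DMSO.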

[13] = CCTE_Shafer_MEA_dev_interburst_interval_mean: CCTE's Neural Network Formation Assay for Mean Interburst Interval, Shafer Lab (AID 2284046; active means hit-call score of the fitted dose curve at least 0.9, where 1 is the maximum; inactive means score below 0.9;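 further: well-mean interburst interval of bursting electrodes as AUC over four recording days; curve fitted for decrease in interburst interval relative to DMSO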)
Method in brief: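 Developing rat cortical networks on 48-well MEAs receive compound from the day of plating. Burst intervals from each active electrode are averaged per well, and AUC over the recording days is fitted in the negative direction against DMSO.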

[14] = CCTE_Shafer_MEA_dev_inter_network_spike_interval_mean: CCTE's Neural Network Formation Assay for Mean Inter-network Spike Interval, Shafer Lab (AID 2284047; active means hit-call score of the fitted dose curve at least 0.9, where 1 is the maximum; inactive means score below 0.9)
Method in brief: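 Rat cortical cultures, 1.5 x 10^5 cells/well on 48-well MEA plates; continuous exposure days 0–12, medium and compound refreshed DIV 5, 9. Mean time between consecutive network-spike peaks; AUC across DIV 5/7/9/12; DMSO baseline, negative fitting direction.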

[15] = CCTE_Shafer_MEA_dev_network_spike_number: CCTE's Neural Network Formation Assay for Number of Network Spikes, Shafer Lab (AID 2284048; active means hit-call score of the fitted dose curve at least 0.9, where 1 is the maximum; inactive means score below 0.9;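 further: synchronized bursts across electrodes counted on days 5 7 9 12 and integrated as AUC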)
Method in brief: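 Primary rat cortical neurons were seeded at 1.5 x 10^5 cells/well on PEI-coated 16-electrode MEA wells with laminin, exposed from plating day 0, compound renewed at DIV 5 and 9. Network spikes were recorded on days 5, 7, 9, 12 and summarized as trapezoidal AUC versus DMSO.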

[16] = CCTE_Shafer_MEA_dev_network_spike_peak: CCTE's Neural Network Formation Assay for Mean Number of Electrodes in Network Spike, Shafer Lab (AID 2284049; active means hit-call score of the fitted dose curve at least 0.9, where 1 is the maximum; inactive means score below 0.9)
Method in brief: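 Continuous 12-day exposure of rat cortical cultures, starting at plating, on MEA plates. Endpoint: electrodes participating in network-spike peaks, AUC across DIV 5–12, DMSO as negative control.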

[17] = CCTE_Shafer_MEA_dev_spike_duration_mean: CCTE's Neural Network Formation Assay for Mean Spike Duration, Shafer Lab (AID 2284051; active means hit-call score of the fitted dose curve at least 0.9, where 1 is the maximum; inactive means score below 0.9;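 further: mean network spike duration pooled as area under curve over DIV 5 to 12 recordings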)
Method in brief: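 Readout is the average length of network spikes, clustered firing across electrodes, summed over DIV 5, 7, 9 and 12 as area under the curve. Neurons from rat cortex developed networks on MEA plates under continuous 12-day exposure.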

[18] = CCTE_Shafer_MEA_dev_network_spike_duration_std: CCTE's Neural Network Formation Assay for Standard Deviation of Network Spike Duration, Shafer Lab (AID 2284052; active means hit-call score of the fitted dose curve at least 0.9, where 1 is the maximum; inactive means score below 0.9;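 further: area under curve of spike duration SD across recording days 5 to 12; hits are decreases in network spike duration SD versus DMSO vehicle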)
Method in brief: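 Read-out is the trapezoidal area-under-the-curve across recordings made on days 5, 7, 9 and 12, fitted in the negative direction against DMSO baseline. Neurons were primary rat cortical cells treated from day 0, with treatment renewed at each feed.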

[19] = CCTE_Shafer_MEA_dev_per_network_spike_spike_number_mean: CCTE's Neural Network Formation Assay for Mean Number of Spikes in a Network Spike, Shafer Lab (AID 2284053; active means hit-call score of the fitted dose curve at least 0.9, where 1 is the maximum; inactive means score below 0.9)
Method in brief: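 Continuous twelve-day exposure of developing rat cortical networks grown over 16 microelectrodes per well; spontaneous firing is captured at four time points, and the per-network-spike spike number is integrated over development by trapezoidal AUC.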

[20] = CCTE_Shafer_MEA_dev_LDH: CCTE's Lactate Dehydrogenase Assay for Cytotoxicity in the Neural Network Formation Assay, Shafer Lab (AID 2284068);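 further: exposure for twelve days from plating with re-dosing on DIV 5 and 9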
Method in brief: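 Cytotoxicity companion to network-formation recordings: rat cortical neurons received compound over 12 days of development, re-dosed at DIV 5 and 9 feeds. Viability was inferred from LDH enzyme activity relative to DMSO.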

[21] = CCTE_Shafer_MEA_dev_mutual_information_norm: CCTE's Neural Network Formation Assay for Mutual Information Normalization, Shafer Lab (AID 2284091; active means hit-call score of the fitted dose curve at least 0.9, where 1 is the maximum; inactive means score below 0.9)
Method in brief: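 Rat cortical cultures, 48-well MEA, continuous exposure DIV 0–12 with full media/compound change DIV 5 and 9. Readout: inter-electrode mutual information, AxIS adaptive spike detection; AUC across DIV 5/7/9/12 recordings; DMSO baseline, negative fitting direction.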

[22] = CCTE_Shafer_MEA_dev_correlation_coefficient_mean: CCTE's Neural Network Formation Assay for Mean Correlation Coefficient, Shafer Lab (AID 2284093; active means hit-call score of the fitted dose curve at least 0.9, where 1 is the maximum; inactive means score below 0.9)
Method in brief: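 Read-out: well-mean correlation coefficient of spike trains between electrode pairs, collapsed over four recording days as trapezoidal area-under-the-curve. Developing rat cortical neuron networks grown on MEAs received test chemical continuously from plating.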

Measured: AC50

Sequence of Cellular tumor antigen p53 (Homo sapiens) (P04637 whole entry, looked up): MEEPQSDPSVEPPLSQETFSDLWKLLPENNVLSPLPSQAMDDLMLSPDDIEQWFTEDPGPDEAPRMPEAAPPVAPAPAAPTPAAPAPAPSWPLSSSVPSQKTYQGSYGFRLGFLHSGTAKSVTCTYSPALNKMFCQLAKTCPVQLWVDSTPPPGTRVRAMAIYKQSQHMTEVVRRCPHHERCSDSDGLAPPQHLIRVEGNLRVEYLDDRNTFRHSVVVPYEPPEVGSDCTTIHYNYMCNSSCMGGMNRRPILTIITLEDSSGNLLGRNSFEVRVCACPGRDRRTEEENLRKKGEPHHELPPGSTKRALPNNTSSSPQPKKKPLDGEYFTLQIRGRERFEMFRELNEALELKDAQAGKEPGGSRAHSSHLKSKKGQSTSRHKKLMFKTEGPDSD

C[C@]12CC[C@@H]3c4ccc(OC(=O)N(CCCl)CCCl)cc4CC[C@H]3[C@@H]1CC[C@@H]2OP(=O)(O)O
active: [2] 8.82 µM and 26.6 µM | [4] 7.01 µM and 23.1 µM | [6] 7.78 µM and 24.6 µM | [7] 8.9 µM and 36.3 µM
inactive: [1] | [3] | [5]

BrCCc1ccccc1
inactive: [1] | [2] | [3] | [4] | [5] | [8]

O=c1c2ccccc2[se]n1-c1ccccc1
inactive: [1] | [2] | [3] | [4] | [5] | [6] | [7]

CCC1(c2ccccc2)C(=O)NC(=O)NC1=O
not listed: [7]
inactive: all other assays above
